Several values for one entry are separate records, joined by “and”; a condition that tells them apart may be missing. Equal entries are not always repeated. In all, about 16,000 compounds went through this assay and about 5,700 (36%) were called active. Roughly 24% stayed inconclusive and do not appear here. Calls follow the shape of the dose curve; as a rule, active = well fitted curve in the direction sought with a large enough effect; inconclusive = small, poorly fitted or top-dose-only effect, or effect the other way; inactive = no such curve, though single readings can be large or run the other way. This is one part of the list.

Broadly, the AC50 is the concentration giving half of the maximal activity seen.
% is scaled to controls: 0 for no effect and ±100 for the full control effect.

The target of this assay is Cytochrome P450 1A2 (Homo sapiens) (UniProt P05177). Description: Cytochrome panel assay with activity outcomes. As to conditions: recombinant CYP, pro-luciferin dealkylation, luminescence, p450-cyp1a2; series mostly up to 57.1 µM.
Cytochrome P450 1A2 (Homo sapiens), sequence (P05177 whole entry, looked up): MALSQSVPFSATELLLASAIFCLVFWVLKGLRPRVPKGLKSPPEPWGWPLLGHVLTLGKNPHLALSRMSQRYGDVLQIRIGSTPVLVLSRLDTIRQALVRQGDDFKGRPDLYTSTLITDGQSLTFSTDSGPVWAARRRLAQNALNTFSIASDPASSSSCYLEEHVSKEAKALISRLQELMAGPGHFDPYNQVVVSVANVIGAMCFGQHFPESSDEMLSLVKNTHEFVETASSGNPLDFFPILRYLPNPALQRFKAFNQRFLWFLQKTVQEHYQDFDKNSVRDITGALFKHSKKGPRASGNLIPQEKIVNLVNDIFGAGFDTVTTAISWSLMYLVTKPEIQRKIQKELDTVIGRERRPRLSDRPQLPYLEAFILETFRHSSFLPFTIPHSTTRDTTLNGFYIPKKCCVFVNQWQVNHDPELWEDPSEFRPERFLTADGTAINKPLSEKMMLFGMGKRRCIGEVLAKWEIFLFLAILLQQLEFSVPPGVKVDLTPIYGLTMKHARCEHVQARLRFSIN
For `COc1cccc(C2=CC(c3ccccc3)n3nnnc3N2)c1` (configuration not stated), the AC50 was 1.12 µM (active).

Regarding `CC(=O)OC[C@@H]1O[C@@H](O/N=C2/C[C@@H](O)[C@@H](O)[C@@H]3[C@@H]4C(=O)N(Cc5ccccc5)C(=O)[C@H]4CC[C@@H]23)[C@H](OC(C)=O)[C@H](OC(C)=O)[C@@H]1OC(C)=O`, the activity, negative = inhibition is -3.54% [at 11.4 µM] (inactive).

`COC(=O)Cn1c(=O)c2c(nc(Br)n2Cc2ccccc2Cl)n(C)c1=O`: the AC50 result was “inactive”.

Consider `CN(C)c1ncc2nc(-c3ccc(F)cc3)c(=O)n(Cc3ccc(F)cc3)c2n1`, for which the AC50 entry was “inactive”.

Turning to `CC/C=C\CC[C@H](O)C1=CCCCC1=O`, the activity, negative = inhibition was -2.33% [at 11.4 µM] (inactive).

Turning to `CN(C)c1ccc(-c2cncnc2NCCc2cnc[nH]2)cc1`, the AC50 is 1.26 µM (active).

As to `C[C@@H]1CN2[C@H](c3ccc(Br)cc3)[C@H](C)CC[C@H]2C(=O)O1`, the activity, negative = inhibition is -6.13% [at 11.4 µM] (inactive).

Take `Cc1cc(C)cc(Oc2coc3cc(OC(=O)c4cccs4)ccc3c2=O)c1`: the AC50 is 2 µM (active).

Turning to `Cc1ccccc1NS(=O)(=O)c1ccc2[nH]cc(C(=O)N(C)Cc3ccco3)c(=O)c2c1`, the half-maximal activity concentration (AC50) is 15.8 µM (active).

For `Cc1ccc(S(=O)(=O)N[C@H](CN)C(=O)O)cc1`, the activity, negative = inhibition is -18.5% [at 2.29 µM] (inactive).

`CC(CCN)(CCN)[N+](=O)[O-]`: the activity, negative = inhibition is -10.4% [at 11.4 µM] (inactive).

For `Nc1cc(S(=O)(=O)O)cc2ccc(S(=O)(=O)O)cc12`, the activity, negative = inhibition is -18.1% [at 2.29 µM] (inactive).

As for `Cc1ccc(-n2c(C)cc(C(=O)CSc3n[nH]c(N)n3)c2C)cc1`, the AC50 entry is “inactive”.

Take `NC(=S)N/N=C/c1ccccc1OCc1cccc(Cl)c1`: the AC50 is 2.24 µM (active).

Regarding `CCC(=O)NC(NCC1CCCO1)C(Cl)(Cl)Cl` (configuration not stated), the AC50 entry is “inactive”.

Take `COc1ccccc1CNc1ccnc(-c2ccccc2C(F)(F)F)n1`: the AC50 is 10 µM (active).

For the molecule `COc1ccc(/C(O)=C2/C(=O)C(=O)N(Cc3cccnc3)C2c2ccco2)cc1OC` (configuration not stated), the AC50 result was “inactive”.

`COc1ccc(N(CC(=O)NCc2cccc(OC)c2)S(=O)(=O)c2c(C)noc2C)cc1`: the AC50 result is “inactive”.

Consider `COCC(=O)N1CCC2(CCCN(c3cccc(-c4ccccc4)c3)C2)CC1`, for which the AC50 is 15.8 µM (active).

Turning to `O=S1(=O)[C@H]([C@H]2CC3c4ccccc4C2c2ccccc23)[C@@H](N2CCCCC2)[C@@H]1c1ccccc1`, the activity, negative = inhibition is 1.63% [at 2.29 µM] (inactive).

Regarding `COc1ccc(/C=C2\N=C(SC)N(C)C2=O)cc1`, the AC50 was 1.78 µM (active).

As for `Cc1n[nH]c(C)c1S(=O)(=O)N1CCOCC1`, the AC50 entry was “inactive”.

`CCOC(=O)c1oc2ccccc2c1NC(=O)c1cc(OC)cc(OC)c1`: the AC50 is 0.794 µM (active).

For the molecule `CC(C)=CCC/C(C)=C/CO/N=C1/C[C@@H](O)[C@@H](O)[C@@H]2[C@@H]3C(=O)N(C[C@@H]4CCCO4)C(=O)[C@H]3CC[C@@H]12`, the activity, negative = inhibition was -6.43% [at 11.4 µM] (inactive).

On to `O=c1cc(N2CCOCC2)oc2c(-c3ccccc3)cccc12`, for which the AC50 is 1.58 µM (active) and 200 nM (active).

On to `Cc1nc2cnc(Oc3cccc(Cl)c3)nc2n(CCC#N)c1=O`, for which the AC50 is 15.8 µM (active).

As for `Clc1cnccn1`, the activity, negative = inhibition is -1.25% [at 25.6 µM] (inactive).

For the molecule `CCCC[C@H](CC)CN1CN(C[C@@H](CC)CCCC)CC(C)(N)C1`, the activity, negative = inhibition is -9.62% [at 25.6 µM] (inactive).

Consider `Cc1ccc(C)c(-c2cc(C(=O)NCc3cccs3)c3ccccc3n2)c1`, for which the AC50 was 2.24 µM (active).

With `CCCC(=O)Nc1ccc(C(=O)Nc2cc(C(F)(F)F)ccc2Cl)cc1`, the AC50 entry is “inactive”.

Take `CCCCOC(OCCCC)[C@H](O)CSc1ccc2ccccc2c1`: the activity, negative = inhibition was -1.2% [at 11.4 µM] (inactive).

`O=c1nc2ccccc2c2n1CC(CN1CCN(c3cccc(Cl)c3)CC1)N2` (configuration not stated): the AC50 result was “inactive”.

`O=C(O)C[C@H](NC(=O)CP(=O)(O)O)C(=O)O.[NH-][C@@H]1CCCC[C@@H]1[NH-].[Pt]`: the activity, negative = inhibition was -15.5% [at 11.4 µM] (inactive).

In the case of `O=C(CCNS(=O)(=O)c1cccs1)N1CCCCCC1`, the AC50 result is “inactive”.

Turning to `Cc1cnc(CNc2ncnc3ccc(-c4ccccc4C)cc23)cn1`, the AC50 is 6.31 µM (active).

On to `CC(C)N=c1cc2n(-c3ccc(Cl)cc3)c3ccccc3nc-2cc1Nc1ccc(Cl)cc1`, for which the AC50 result is “inactive”.

For `O=C(CCN1C(=O)c2cccc3cccc(c23)C1=O)N1CCN(Cc2ccc3c(c2)OCO3)CC1`, the AC50 result is “inactive”.

Take `Cc1ccccc1-c1cncnc1Nc1ccc(F)cc1`: the AC50 is 10 µM (active).

With `COc1ccccc1CNc1ncnc2ccc(-c3ccccc3OC)cc12`, the AC50 was 1 µM (active).

For `Cc1ccc(S(=O)(=O)O[C@@H]2[C@H]([C@@H]3COC(C)(C)O3)O[C@H]3OC(C)(C)O[C@@H]32)cc1`, the activity, negative = inhibition was -15.9% [at 11.4 µM] (inactive).

Turning to `O=[N+]([O-])c1cccc(-c2nc(-c3ccccc3)c(-c3cccs3)[nH]2)c1`, the AC50 was 2.51 µM (active).

Turning to `COc1ccc(-c2nc(N)c3ncn([C@H]4O[C@@H](CO)[C@@H](O)[C@@H]4O)c3n2)cc1`, the activity, negative = inhibition was -13% [at 2.29 µM] (inactive).

For the molecule `O=c1c2ccccc2nc2n1CC/C2=C\c1ccccc1[N+](=O)[O-]`, the AC50 was 3.16 µM (active).

For `CN(CC(=O)Nc1ccc(F)c(F)c1)S(=O)(=O)c1cccc2nsnc12`, the AC50 is 15.8 µM (active).

Regarding `CC[C@H]1C(=O)OC[C@H]1Cc1cncn1C`, the AC50 result was “inactive”.

On to `CSCC[C@@H]1NC(=O)C/C=C\[C@@H](C)COC(=O)[C@@H](C)COC1=O`, for which the activity, negative = inhibition is 4.43% [at 11.4 µM] (inactive).

As to `COCCNC(=O)CSc1ncnc2sccc12`, the AC50 entry is “inactive”.

For the molecule `Cc1ccc(/C=N/NC(=O)c2cccs2)cc1[N+](=O)[O-]`, the AC50 is 2.24 µM (active).

Turning to `CCCCN1C(=O)C(NC(=O)CC(C)C)(C(F)(F)F)C2=C1CC(C)(C)CC2=O` (configuration not stated), the AC50 entry is “inactive”.

With `CC(=O)OC[C@@H]1O[C@@H](O/N=C2/C[C@@H](O)[C@@H](O)[C@@H]3[C@@H]4C(=O)N(C5CCCCC5)C(=O)[C@H]4CC[C@@H]23)[C@H](OC(C)=O)[C@H](OC(C)=O)[C@@H]1OC(C)=O`, the activity, negative = inhibition was 0.189% [at 11.4 µM] (inactive).

For the molecule `O=c1c2ccccc2nc2n1C(CSc1ccc(F)cc1)CN2` (configuration not stated), the AC50 result was “inactive”.

Take `CCCCOC(=O)c1cc2c(cn1)[nH]c1ccccc12`: the AC50 is 0.158 µM (active).

With `CCN(CC)S(=O)(=O)c1ccc(C(=O)NC2=C(C(=O)OC)SCC2)cc1`, the AC50 was 12.6 µM (active).

As for `CC1(C)OC(=O)NC1=O`, the AC50 entry was “inactive”.

With `CN(CCc1ccccn1)c1ccc2c(c1)C(=O)c1ccccc1-2`, the AC50 is 0.158 µM (active).

On to `Cc1cc2ccccc2n1CCNC(=O)c1ccccc1`, for which the AC50 is 4.47 µM (active).

With `COc1cccc(N2C(=O)C(CC(=O)Nc3ccccc3)N(C3CCCCC3)C2=O)c1` (configuration not stated), the AC50 entry is “inactive”.

Turning to `O=C(COc1ccc2ccccc2c1Br)NNC(=O)Nc1ccccc1`, the AC50 is 5.62 µM (active).

In the case of `CCCCCC(=O)N1CC2(CC(c3cccc(NC(=O)c4ccccc4)c3)=NO2)C[C@@H]1C(N)=O` (some centres not stated), the AC50 entry was “inactive”.

For the molecule `C/C(=N\OC(=O)c1ccccc1)c1cc(-c2ccc(Cl)cc2)no1`, the AC50 is 2.82 µM (active).

For `O=c1cc(-c2ccccc2)[nH]c2nc(Cl)ccc12`, the AC50 is 0.398 µM (active).

As to `CC(=O)OCC1=C(C(=O)O)N2C(=O)[C@@H](NC(=O)CSc3ccncc3)[C@@H]2SC1`, the AC50 result was “inactive”.

With `C[C@@]1(O)CCOC(=O)C1`, the AC50 result was “inactive”.

Regarding `COc1c(Cl)cc(Cl)cc1CNCCNCC(C)O` (configuration not stated), the AC50 is 11.2 µM (active).

In the case of `COc1ccc(C(=O)N2CCCCC2)cc1S(=O)(=O)Nc1ccccc1`, the AC50 result was “inactive”.

With `COC(=O)c1cccc(C(=O)Nc2ccc(C)cc2)n1`, the AC50 is 1 µM (active).

In the case of `c1ccc(CNc2ncnc3ccc(-c4cccnc4)cc23)cc1`, the AC50 is 0.126 µM (active).

Turning to `O=S(=O)(c1cccc2c(I)cccc12)N1CCCNCC1`, the AC50 is 10 µM (active).

Take `CN(CC[C@@H](Oc1ccc(-c2ccccc2)cc1)c1ccc(F)cc1)CC(=O)O`: the AC50 result is “inactive”.

Turning to `Cc1cc(C)n(-c2nc(NCC(C)O)c3c4c(sc3n2)COC(C)(C)C4)n1` (configuration not stated), the AC50 is 8.91 µM (active).

Consider `COc1ccc(C(C)=O)c(OC(=O)c2ccco2)c1`, for which the AC50 is 2 µM (active).

For the molecule `COc1ccccc1-c1c(C(F)(F)F)oc2cc(OC(=O)c3cccc([N+](=O)[O-])c3C)ccc2c1=O`, the AC50 result is “inactive”.

For `C[C@@H](Cc1cccc(C(F)(F)F)c1)NCCOC(=O)c1ccccc1`, the AC50 is 0.794 µM (active).

`c1coc(CN2CCN(C(c3cccs3)c3nnnn3C3CCCC3)CC2)c1` (configuration not stated): the AC50 entry was “inactive”.

`COc1ccccc1CN1CC[C@@]2(CCCN(C(=O)c3cccn3C)C2)C1`: the AC50 result is “inactive”.

Regarding `COC(=O)COc1ccc2c(-c3cccc([N+](=O)[O-])c3)cc(=O)oc2c1`, the AC50 is 2 µM (active).

As for `Cc1c(NC(=O)C(C)N2C(=O)c3ccccc3C2=O)c(=O)n(-c2ccccc2)n1C` (configuration not stated), the AC50 entry is “inactive”.

For `C/C(=N/Nc1ccc2ccccc2n1)c1ccccc1O`, the AC50 is 1.58 µM (active).

`COc1ncc2nc(-c3ccc(F)cc3)c(=O)n(C)c2n1`: the AC50 was 0.501 µM (active).

Turning to `O=[N+]([O-])c1ccc(-c2cnc(SCc3ccccc3Cl)[nH]2)cc1`, the AC50 was 6.31 µM (active).

Consider `COc1ccccc1-c1cc(C(F)(F)F)nc(S(=O)(=O)CCCC(=O)NC(C)C)n1`, for which the AC50 was 2 µM (active).

For `O=C(Oc1ccccc1)N1CCC2(CCCN(c3cccc(-c4ccccc4)c3)C2)CC1`, the AC50 entry was “inactive”.

Regarding `COc1ccc(CC(=O)NC(=S)Nc2ccc(S(=O)(=O)NC(C)(C)C)cc2)cc1`, the AC50 entry is “inactive”.

On to `Cc1ccc(Sc2nc(-c3ccccc3)ccc2C#N)cc1`, for which the AC50 was 2.82 µM (active).

As for `Cc1noc(C)c1-c1nccc(N2CCOCC2)n1`, the AC50 is 0.631 µM (active).

On to `O=C(O)[C@H](CCc1ccccc1)N1C(=O)c2ccccc2C1=O`, for which the activity, negative = inhibition is -9.63% [at 2.29 µM] (inactive).

Consider `Cc1ccc(SCC(=O)NNC(=O)C2CCCCC2)cc1`, for which the AC50 entry is “inactive”.

Source of the values: PubChem BioAssay AID1851 (National Center for Advancing Translational Sciences (NCATS), 2009).
